Screening results as filed in PubChem BioAssay.
VACV mCherry inh – vaccinia inhibition (mCherry reporter). AID 720579. Potency, µM (titrated, usually from 36.5 µM), hits mostly inhibitors. 310,000 compounds, 0.63% hits. Vaccinia virus mCherry reporter infection, fluorescence; calls by dose curve; tested in A549 cells; further: nearly all actives have a fitted effect of over 35% in size
FMDV antiviral – blocks foot and mouth disease virus; FMDV antiviral cell-based qHTS; Potency, µM (series often up to 57.9 µM), hits mostly inhibitors; 410,000 compounds, 1.2% hits; AID 1159524; calls by dose curve; tested in HEK293T cells; further: read-out not given here; nearly all actives have a fitted effect of over 45% in size
VACV Venus inh – vaccinia inhibition (Venus reporter); Potency, µM (series often up to 36.5 µM), actives largely listed as inhibitors; Vaccinia virus Venus reporter expression, fluorescence; 330,000 compounds, 0.46% hits; calls by dose curve; tested in A549 cells; further: nearly all actives have a fitted effect of over 30% in size
HCMV antiviral – inhibitors of human cytomegalovirus; HFF cells, HCMV-luciferase reporter, 72 h; active compounds read low; activity change, negative = inhibition, % at 57.5 µM; AID 1259415; 410,000 compounds, 4.5% hits; in the data active means activity change below about -60%; inconclusive means no clear call, values can overlap the other calls; inactive means above about -39%
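Two-dose cell screen: HFF monolayers treated with compounds and infected with luciferase-expressing HCMV at 1 PFU/cell, 72 h at 37C, then lysed for luciferase measurement.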
HCV inhibitor – blocks hepatitis C virus. Huh7.5.1 HCVcc-Cre infection, luciferase reporter, 44 h. Potency, µM (doses to about 41.8 µM), most hits filed as inhibitors. 340,000 compounds, 3.4% hits; active means well fitted inhibition curve with a large enough effect; inconclusive means small, poorly fitted or top-dose-only effect, or another doubt; inactive means no such curve, though single readings can be large or run the other way
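Reporter virus HCVcc-Cre (~0.5 moi) infects cells exposed to compound; seeding density 1,000 cells/well with 4 h settling beforehand. Luminescence, 15 sec read, taken 44 h post-infection following a 15 min RT substrate incubation.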
A number is an active result; ! = not active in a repeat; [ ] = dose if it differs, or a comment. Most compounds without a hit are left out; they make up all but 7.3% or so of the library.

What do the screens show for `CCN(CC)S(=O)(=O)c1cc(C(=O)Nc2nncs2)c(Cl)cc1Cl`?
FMDV antiviral: inactive; HCMV antiviral: inactive; HCV inhibitor: 10µM

What do the screens show for `Cc1ccc(-n2cccn2)c(CN2CCCC(C(=O)c3ccc4c(c3)OCO4)C2)c1` (stereo unspecified)?
VACV mCherry inh: inactive; FMDV antiviral: inactive; VACV Venus inh: inactive; HCMV antiviral: -73; HCV inhibitor: inconclusive

What do the screens show for `CCOC(=O)c1c(-c2ccc(C)o2)csc1NC(=O)CSc1nnnn1-c1ccccc1`?
VACV mCherry inh: inactive; VACV Venus inh: inactive; HCMV antiviral: inactive; HCV inhibitor: 1.8µM

How did CCOC(=O)c1c(C)nc2c(C)cccn12 do in these assays?
VACV mCherry inh: inactive; FMDV antiviral: inactive; VACV Venus inh: inactive; HCMV antiviral: inactive; HCV inhibitor: inactive

How did CCOC(=O)C1(CCc2ccccc2)CCN(Cc2ccc(O)cc2)CC1 do in these assays?
FMDV antiviral: inconclusive; HCMV antiviral: inactive; HCV inhibitor: inconclusive

Results for CCOC(=O)N1CCc2c(sc(NCc3cccs3)c2C(=O)Nc2ccc(OC)cc2OC)C1 ?
VACV mCherry inh: inactive; FMDV antiviral: inconclusive; VACV Venus inh: inactive; HCMV antiviral: -91

Results for CC(=O)Oc1ccc2c(c1)CC[C@@H]1[C@@H]2CC[C@]2(C)[C@@H](O)CC[C@@H]12 ?
VACV mCherry inh: inactive; FMDV antiviral: inactive; VACV Venus inh: inactive

How did O=C(CNC(=O)C1CCCCC1)OCC(=O)c1ccc(-c2ccccc2)cc1 do in these assays?
VACV mCherry inh: inactive; VACV Venus inh: inactive

Results for Cc1ccc2nc(N=C(N)N)nc(C)c2c1 ?
VACV mCherry inh: inactive; FMDV antiviral: inconclusive; VACV Venus inh: inactive; HCMV antiviral: -89; HCV inhibitor: 7.1µM

What do the screens show for `COc1cc(NCc2ccccc2O)c2ncccc2c1`?
VACV mCherry inh: inconclusive; FMDV antiviral: inactive; VACV Venus inh: inactive; HCMV antiviral: inactive; HCV inhibitor: inactive

Results for C[C@H]1CN([C@@H](C)CO)C(=O)c2cccc(NC(=O)Nc3ccc(C(F)(F)F)cc3)c2O[C@@H]1CN(C)Cc1ccc(Cl)c(Cl)c1 ?
VACV mCherry inh: inconclusive; FMDV antiviral: inconclusive; VACV Venus inh: inconclusive; HCMV antiviral: inactive; HCV inhibitor: inconclusive

What do the screens show for `CC(=O)N1c2ccc(S(=O)(=O)N3CCCC(C(=O)N4CCCC(C)C4)C3)cc2CC1C` (stereo unspecified)?
VACV mCherry inh: inactive; FMDV antiviral: inactive; VACV Venus inh: inactive; HCMV antiviral: inconclusive; HCV inhibitor: inconclusive

How did Nc1sc(-c2ccccc2)n[n+]1Cc1cccc2cccnc12 do in these assays?
FMDV antiviral: inactive; HCMV antiviral: -99.1; HCV inhibitor: inconclusive

Results for CO/C=C\C=C/c1nnn(-c2ccc(Cl)cc2)n1 ?
VACV mCherry inh: inactive; FMDV antiviral: inactive; VACV Venus inh: inactive; HCMV antiviral: -64; HCV inhibitor: inactive

What do the screens show for `C[C@H](CO)N1C[C@H](C)[C@@H](CN(C)S(=O)(=O)c2ccc(F)cc2)Oc2ccc(NC(=O)Nc3ccc(C(F)(F)F)cc3)cc2C1=O`?
VACV mCherry inh: inconclusive; FMDV antiviral: inconclusive; VACV Venus inh: inconclusive; HCMV antiviral: inactive; HCV inhibitor: 31.6µM

How did Cc1ccc(CNC(=O)Cn2cc(S(=O)(=O)Cc3cccc(Cl)c3)c3ccccc32)cc1 do in these assays?
VACV mCherry inh: inconclusive; FMDV antiviral: inactive; VACV Venus inh: inactive; HCMV antiviral: inactive

What do the screens show for `C=C1C=C(C(F)F)n2ncc(C(=O)N3CCN(c4ccccn4)CC3)c2N1`?
VACV mCherry inh: inactive; VACV Venus inh: inactive

Results for C[N+](C)(CCOc1ccccc1)Cc1ccccc1 (tested in a mixture with another compound) ?
VACV mCherry inh: inactive; FMDV antiviral: inactive; VACV Venus inh: inactive; HCMV antiviral: inactive

Results for COc1cc(C2C3=C(COC3=O)OC(C)(C)Oc3cc4c(cc32)OCO4)cc(OC)c1OC (stereo unspecified) ?
VACV mCherry inh: inconclusive; FMDV antiviral: inactive; VACV Venus inh: inconclusive; HCMV antiviral: -80; HCV inhibitor: inconclusive

How did NS(=O)(=O)c1ccc(Nc2nc(-c3cccnc3)cs2)cc1 do in these assays?
VACV mCherry inh: inactive; FMDV antiviral: inactive; VACV Venus inh: inactive; HCMV antiviral: inactive; HCV inhibitor: 12.6µM

How did Cc1cc(OCC(=O)Nc2ccc(S(=O)(=O)N3CCN(C)CC3)cc2)ccc1Cl do in these assays?
VACV mCherry inh: inactive; FMDV antiviral: inactive; VACV Venus inh: inactive; HCMV antiviral: inactive; HCV inhibitor: inconclusive

Results for O=C(O)c1ccc(NCc2ccncc2)cc1 ?
FMDV antiviral: inactive; HCMV antiviral: inactive; HCV inhibitor: inactive

Results for O=C1C=CC(O)(c2cc(=O)c3c(O)cc(O)cc3o2)C=C1 ?
VACV mCherry inh: 11µM; FMDV antiviral: 18µM; VACV Venus inh: inconclusive; HCMV antiviral: -96; HCV inhibitor: inconclusive

How did CCN(Cc1ccc2c(c1)OCCO2)C(=O)CSc1nc(C)nc2sc(C)c(C)c12 do in these assays?
FMDV antiviral: 31.6µM; HCMV antiviral: inactive; HCV inhibitor: inconclusive

How did Cc1cccc(CCNC(=O)C2CCN(S(=O)(=O)c3ccccc3)CC2)c1 do in these assays?
VACV mCherry inh: inactive; FMDV antiviral: inactive; VACV Venus inh: inactive; HCMV antiviral: -68; HCV inhibitor: inactive

How did CN1c2ccccc2[C@]23CCN(S(=O)(=O)C(F)(F)F)C2=Cc2ccccc2[C@H]13 do in these assays?
HCMV antiviral: inactive

How did Cc1cccc(N(C)S(=O)(=O)c2nnc(NC(=O)C(C)Oc3ccccc3)s2)c1 (stereo unspecified) do in these assays?
VACV mCherry inh: inactive; FMDV antiviral: inactive; VACV Venus inh: inactive; HCMV antiviral: inactive

Results for CC(=O)CC1c2ccccc2C=C(c2ccsc2)N1c1ccc(-c2cccs2)cc1 (stereo unspecified) ?
VACV mCherry inh: inactive; FMDV antiviral: inactive; VACV Venus inh: inactive; HCMV antiviral: -78

How did CCCCCCCCCCCCCCCC[N+](C)(C)Cc1ccc(F)cc1 do in these assays?
VACV mCherry inh: inactive; FMDV antiviral: inactive; VACV Venus inh: inconclusive; HCMV antiviral: -89; HCV inhibitor: inactive

What do the screens show for `CCc1ccc2nc(N=C(N)N)nc(C)c2c1`?
VACV mCherry inh: inconclusive; FMDV antiviral: inconclusive; VACV Venus inh: inconclusive; HCMV antiviral: -87; HCV inhibitor: 5µM

Results for CCN(CC)S(=O)(=O)c1ccc(S(=O)(=O)N2CCC(C(=O)NC3CCN(Cc4ccccc4)CC3)CC2)cc1 ?
VACV mCherry inh: inactive; FMDV antiviral: inactive; VACV Venus inh: inactive; HCV inhibitor: inactive

Results for Cc1ccc(S(=O)(=O)N(CC(=O)N2CCc3ccccc3C2)c2ccc(C)c(C)c2)cc1 ?
VACV mCherry inh: inactive; FMDV antiviral: inactive; VACV Venus inh: inactive; HCMV antiviral: inactive

Results for Cc1nc(SCC(=O)c2cc(C)n(C3CC3)c2C)c2ccccc2n1 ?
VACV mCherry inh: inactive; FMDV antiviral: 10µM; VACV Venus inh: inconclusive; HCMV antiviral: inconclusive

How did O=C(CNc1ccccc1F)Nc1cc(S(=O)(=O)N2CCCCC2)ccc1Cl do in these assays?
FMDV antiviral: inactive; HCMV antiviral: inactive; HCV inhibitor: inconclusive

What do the screens show for `CCN(CC)c1ccc(C2Nc3cccc4cccc(c34)N2)c(O)c1`?
FMDV antiviral: inactive; HCMV antiviral: inactive; HCV inhibitor: 11µM

Results for CC1(C)CC(NC(=O)c2cccc(S(=O)(=O)N(Cc3ccccc3)c3ccccc3)c2)CC(C)(C)N1 ?
VACV mCherry inh: inactive; FMDV antiviral: inactive; VACV Venus inh: inconclusive; HCMV antiviral: inactive; HCV inhibitor: 2.24µM

How did CC1(C)CC(NC(=O)COc2ccc(Br)cc2Cl)CC(C)(C)N1 do in these assays?
FMDV antiviral: inactive; HCMV antiviral: inactive; HCV inhibitor: 25.1µM

What do the screens show for `Cc1cc(OCC(=O)Nc2ccc(S(=O)(=O)N3CCN(C)CC3)cc2)cc(C)c1Cl`?
VACV mCherry inh: inactive; FMDV antiviral: inactive; VACV Venus inh: inactive; HCMV antiviral: inactive; HCV inhibitor: 11µM
